# From PubChem BioAssay
# Calls of active or inactive are those of the source. Unless noted, how the calls were made is not given here.
# Columns and labels:
# [1] = tested on: Wnt5a (protein binding on small-molecule microarray); assay: Wnt5a binders on small-molecule microarray, primary screen, biophysical, 635/667 nm fluorescence (AID 1142); details: 635 nm fluorescence, higher = more signal;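 further: fluorescence read at 667 nm with signal to noise per printed feature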
# [2] = cell viability in Huh7 cells, primary screen, cytotoxicity control for HCV replication inhibitor project, CellTiter-Glo luminescence, basal, 48 h (AID 1143); details: Huh7 HCV replicon, higher = more signal, called active from +8 up or from −8 down;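 further: Huh7 hepatoma cells carrying a hepatitis C replication reporter with no stimulus; test concentration not given here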
# [3] = P. aeruginosa biofilm formation inhibitors, primary screen, PAO1 strain, BacTiter-Glo luminescence, LB-PBS (AID 1144); details: 12 h, higher = more signal
# [4] = CREB reporter modulators without forskolin, primary screen, cell-based, PC12, CRE-LacZ reporter, unstimulated (AID 1145); details: no forskolin, luminescence, 4.5 h, higher = more signal, called active from +8 up or from −8 down
# [5] = CREB reporter modulators under forskolin, primary screen, cell-based, PC12, CRE-LacZ reporter, forskolin-stimulated (AID 1146); details: luminescence, 4.5 h, higher = more signal, called active from +8 up or from −8 down;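 further: PC12 cells with 6xCRE LacZ reporter stimulated by forskolin 10 µM; beta-galactosidase reporter signal reflecting CREB driven transcription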
# [6] = molecular target: Streptavidin (Streptomyces avidinii) (UniProt P22629); assay: streptavidin binders on small-molecule microarray, primary screen, artefact control for SMM compound annotation, biophysical, 635/667 nm fluorescence (AID 1147); details: streptavidin binding, higher = more signal;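 further: signal reflects streptavidin binding to arrayed compounds as a control protein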
# [7] = small-molecule binders of probe aInhba, primary screen, biochemical, small-molecule microarray, 635/667 nm fluorescence (AID 1148); details: higher = more signal;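 further: score merges 667nm spot fluorescence with signal-to-noise for antibody binding to printed compounds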
# Torsin-1A (Homo sapiens) [8] = molecular target: Torsin-1A (Homo sapiens) (UniProt O14656); assay: torsin A binders from cell lysate, primary screen, small-molecule microarray, wild-type, 635/667 nm (AID 1149); details: COS7 hTOR1A-WT lysate, 635 nm fluorescence, higher = more signal
# Torsin-1A (Homo sapiens) [9] = molecular target: Torsin-1A (Homo sapiens) (UniProt O14656); assay: small-molecule binders of mutant TOR1A in lysate, primary screen, cell lysate, small-molecule microarray, COS7 lysate, 635/667 nm fluorescence (AID 1150); details: COS7 hTOR1A mutant lysate, 635 nm fluorescence, higher = more signal;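 further: score pools 667 nm emission and signal to noise measuring lysate protein binding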
# [10] = tested on: Sonic hedgehog protein (Shh); assay: small-molecule binders of Shh protein, primary screen, biochemical, small-molecule microarray, 635/667 nm fluorescence (AID 1151); details: small-molecule microarray binding, 635 nm fluorescence; higher = more signal;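 further: Shh protein binding to compounds spotted on small-molecule microarray slides; score combines spot fluorescence intensity with signal-to-noise across triplicate slides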
# Chain of Torsin-1A (Homo sapiens) (O14656 whole entry, looked up): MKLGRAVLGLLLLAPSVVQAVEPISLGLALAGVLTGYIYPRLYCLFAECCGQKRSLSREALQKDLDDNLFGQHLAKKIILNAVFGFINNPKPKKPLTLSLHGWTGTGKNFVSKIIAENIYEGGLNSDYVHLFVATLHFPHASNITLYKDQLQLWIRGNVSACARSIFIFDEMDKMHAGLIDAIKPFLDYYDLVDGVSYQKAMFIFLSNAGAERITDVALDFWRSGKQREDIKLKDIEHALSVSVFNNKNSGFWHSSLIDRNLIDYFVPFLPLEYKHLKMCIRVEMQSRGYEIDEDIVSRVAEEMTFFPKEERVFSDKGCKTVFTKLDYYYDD
# Chain of Streptavidin (Streptomyces avidinii) (P22629 whole entry, looked up): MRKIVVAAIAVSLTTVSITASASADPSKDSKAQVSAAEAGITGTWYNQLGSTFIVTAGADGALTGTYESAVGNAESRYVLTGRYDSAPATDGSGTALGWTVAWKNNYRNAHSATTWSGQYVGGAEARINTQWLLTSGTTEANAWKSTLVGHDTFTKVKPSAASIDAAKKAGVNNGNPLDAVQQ
SMILES,composite z-score [1],z-score [2],z-score [3],z-score [4],z-score [5],composite z-score [6],composite z-score [7],composite z-score (Torsin-1A (Homo sapiens) [8]),composite z-score (Torsin-1A (Homo sapiens) [9]),composite z-score [10]
C=CCC(OC(C)=O)[C@@H]1[C@@H](N(Cc2cccc3ccccc23)C(=O)c2cccc3ccccc23)c2cc(OCCCO)ccc2N1C(=O)c1ccc2ccccc2n1 (stereo not given in full),-0.0721,-1.66 (inactive),0.603 (inactive),0.265 (inactive),0.446 (inactive),0.193,-0.0791,-0.309,-0.297,0.832
O=C1OCCC=C[C@H]2OC34C=CCN(Cc5ccccc5)C(=O)[C@H]3N(CCCCCO)C(=O)[C@@H]4C12 (stereo not given in full),-0.733,0.409 (inactive),-1.86 (inactive),-0.216 (inactive),-0.732 (inactive),-0.636,-0.128,2.82,2.07,-0.211
COC(=O)[C@@]1(Cc2ccccc2)[C@H]2c3cc(C(=O)N(C)C)n(Cc4c(-c5ccccc5)noc4C)c3C[C@H]2CN1C(=O)c1ccccc1,0.235,-2.2 (inactive),-0.0247 (inactive),0.201 (inactive),-0.732 (inactive),1.47,0.308,0.301,0.584,-0.141
COCCOC(=O)N1C(=O)[C@@]2(c3ccccc31)[C@H](C(=O)NC[C@H](O)c1ccccc1)[C@H]1C(=O)O[C@H](c3ccccc3)[C@H](c3ccccc3)N1[C@@H]2c1ccc(OCCO)cc1,0.788,-3.37 (inactive),-1.46 (inactive),-1.83 (inactive),-0.686 (inactive),0.168,0.0588,0.646,0.857,2.29
COc1ccc(C#Cc2ccc3c(c2)[C@]2(C(=O)N3)[C@H](c3ccc(O)cc3)N3[C@H](c4ccccc4)[C@H](c4ccccc4)OC(=O)[C@H]3[C@@H]2C(=O)N2CCCCCCC2)cc1,1.12,-3.96 (inactive),-1.42 (inactive),0.0653 (inactive),-0.648 (inactive),1.9,1.43,1.55,1.43,2.09
O=C/C=C/c1ccc2c(c1)OCO2,0.0218,-1.95 (inactive),-1.39 (inactive),-0.491 (inactive),0.106 (inactive),-0.142,-0.0509,0.219,0.0622,0.504
C=CCC(OC(C)=O)[C@@H]1[C@@H](N(Cc2ccc(-c3ccccc3)cc2)C(=O)Cc2ccc(F)cc2)c2cc(OCCCO)ccc2N1C(=O)c1ccc2ccccc2n1 (stereo not given in full),-0.212,0.0753 (inactive),-0.201 (inactive),2.31 (inactive),-0.116 (inactive),0.171,0.151,0.226,0.0886,0.321
CCOC(=O)C[C@H]1[C@H](OC(=O)Cc2ccc3c(c2)OCO3)[C@@H](NC(=O)C2CCCCC2)c2cc(OCCCO)ccc2N1C(=O)Cc1ccc(OC)cc1,0.142,-1.15 (inactive),-0.0589 (inactive),6.93 (inactive),-0.943 (inactive),0.219,0.0301,0.146,0.511,0.541
CC(C)Cc1ccc(CN2CC[C@@H](NS(=O)(=O)c3ccccc3)C2)cc1,-0.353,-5.08 (inactive),-0.721 (inactive),0.224 (inactive),-0.138 (inactive),-0.369,-0.188,-0.957,-0.274,1.45
O=C(CCN1CCOCC1)c1cccc(O)c1,0.361,-2.97 (inactive),-0.779 (inactive),0.182 (inactive),5.37 (inactive),0.802,-0.0962,2.59,1.38,1.82
C=CC[C@@]1(C(=O)N2CCOCC2)N=C(c2ccc(OCCCO)cc2)O[C@@H]1c1ccccc1N=[N+]=[N-],0.331,-4.09 (inactive),-0.726 (inactive),-0.333 (inactive),-1.34 (inactive),1.73,0.2,0.41,0.386,0.0055
CC(C)OC(=O)CC(=O)CC(O)c1ccc(C#N)cc1 (stereo not given),-0.0818,-1.68 (inactive),-0.577 (inactive),-0.583 (inactive),-1.27 (inactive),-0.425,0.0816,2.11,2,-0.305
N#Cc1ccc(NN2C(C(O)C3CCCCC3)C=CC3C(=O)N(c4ccccc4)C(=O)C32)cc1 (stereo not given),0.4,0.124 (inactive),-0.984 (inactive),0.808 (inactive),1.47 (inactive),1.75,0.134,0.439,0.361,-0.81
CCOC(=O)C[C@H]1[C@H](OC(=O)c2ccccc2-c2ccccc2)[C@@H](NC(=O)Cc2ccc(OC)cc2)c2cc(OCCCO)ccc2N1C(=O)c1ccccc1,0.222,-0.0369 (inactive),0.817 (inactive),4.57 (inactive),2.83 (inactive),-0.105,-0.287,-0.259,0.405,-0.127
O=C1O[C@@H](c2ccccc2)[C@@H](c2ccccc2)N2[C@@H](c3ccc(OCCO)cc3)[C@]3(C(=O)Nc4ccc(C#CC5=CCCCC5)cc43)[C@@H](C(=O)O)[C@H]12,0.411,-2.22 (inactive),-0.761 (inactive),-0.348 (inactive),7.68 (inactive),1.22,0.0895,0.0714,0.97,0.658
C#CCN(C(/C=C/c1ccccc1)CO)C(C(=O)O)c1ccccc1 (stereo not given),0.0265,-3.59 (inactive),1.13 (inactive),-0.0487 (inactive),-0.53 (inactive),0.18,0.0391,-0.407,-0.959,-0.514
C=CCOC(=O)[C@@H]1[C@H]2C(=O)O[C@H](c3ccccc3)[C@H](c3ccccc3)N2[C@H](c2ccc(OCCOC(=O)[C@@H]3C[C@@H]4C(=O)N[C@@H](Cc5ccccc5)C(=O)N4[C@@H]3c3cccc(OCCO)c3)cc2)[C@@]12C(=O)Nc1ccc(I)cc12,0.867,-0.166 (inactive),-0.525 (inactive),-1.08 (inactive),0.0071 (inactive),-0.184,0.35,1.3,0.731,2.16
CN(C)CCCCNC(=O)[C@H]1C[C@H]2C(=O)N[C@@H](Cc3ccccc3)C(=O)N2[C@H]1c1ccc(O)cc1,0.335,-2.14 (inactive),-1.49 (inactive),-1.9 (inactive),-0.32 (inactive),1.34,-0.128,1.87,0.734,2.09
O=C1OCCC=C[C@H]2OC34C=CCN(c5ccc6ccccc6c5)C(=O)[C@H]3N(CCCCCO)C(=O)[C@@H]4C12 (stereo not given in full),-0.288,0.0855 (inactive),-1.17 (inactive),0.0645 (inactive),-0.206 (inactive),0.136,-0.0471,0.592,1.8,0.157
COCCOC(=O)N1C(=O)[C@@]2(c3cc(C#CCNC(N)=O)ccc31)[C@H](c1ccc(O)cc1)N1[C@H](c3ccccc3)[C@H](c3ccccc3)OC(=O)[C@H]1[C@@H]2C(=O)Nc1nc2ccccc2s1,0.327,-2.61 (inactive),-2.43 (inactive),-0.463 (inactive),-1.5 (inactive),0.454,-0.102,0.518,0.587,1.34
CC=CC(O)C1C=CC2C(=O)N(c3ccccc3)C(=O)C2N1Nc1ccc(C(C)C)cc1 (stereo not given),0.288,0.0547 (inactive),-0.302 (inactive),0.0501 (inactive),0.133 (inactive),1.24,0.143,-0.173,0.55,-0.0469
N[C@@H](Cc1ccccc1)Cn1cc(-c2ccccc2)nn1,-0.15,-2.58 (inactive),-0.244 (inactive),0.0035 (inactive),0.292 (inactive),0.861,-0.0963,-0.0409,-0.0827,0.0939
O=C1N(CCS(=O)(=O)c2ccccc2)Cc2ccccc2[C@H]2OC(c3ccc(OCCCO)cc3)=N[C@@]12CCS(=O)(=O)c1ccccc1,1.05,-1.07 (inactive),-0.447 (inactive),0.881 (inactive),-1.33 (inactive),0.421,0.0831,0.307,-0.0941,0.806
Cc1ccc(S[C@]2(C(=O)NCC(C)C)CC(=O)N(Cc3ccccc3Cl)[C@@H]2c2ccc(CO)cc2)cc1,-0.343,0.554 (inactive),1.15 (inactive),0.118 (inactive),-0.227 (inactive),-1.67,-0.331,-0.326,0.961,-1.18
CCOC(=O)[C@H]1C[C@H]2O[C@@]23C[C@H]1C(=O)N1CCCC1[C@@H]3O[Si](C)(C)C(C)(C)C (stereo not given in full),-0.489,-2.14 (inactive),0.209 (inactive),-1.59 (inactive),-0.852 (inactive),-0.266,-0.245,-0.235,-0.178,1.1
COCCOC(=O)N1C(=O)[C@@]2(c3cc(C#CCNC(N)=O)ccc31)[C@H](C(=O)N1CCN(c3ncccn3)CC1)[C@H]1C(=O)O[C@H](c3ccccc3)[C@H](c3ccccc3)N1[C@@H]2c1ccccc1OCCO,0.518,-1.32 (inactive),-0.94 (inactive),-0.141 (inactive),-0.44 (inactive),0.605,0.0184,0.223,0.416,0.692
Cc1cc(C)cc(N2C(=O)CS(=O)(=O)C2c2cccc([N+](=O)[O-])c2)c1 (stereo not given),0.223,-2.18 (inactive),-0.527 (inactive),-0.0243 (inactive),-0.494 (inactive),1.26,0.952,0.513,0.897,0.659
COc1ccc(NN2C(C(O)c3ccc(OC)c(OCc4ccccc4)c3)C=CC3C(=O)N(C4CCCCC4)C(=O)C32)cc1 (stereo not given),0.285,-2.17 (inactive),-1.73 (inactive),-0.322 (inactive),0.693 (inactive),1.19,0.0769,-0.196,0.185,-0.504
